Records with an inconclusive call do not appear. The source made the active and inactive calls. Calls follow the shape of the dose curve; as a rule, active = well fitted cell-killing curve with a large enough effect in the repeat runs; inconclusive = weak or mixed curves, or effect the other way; inactive = no such curve, though single readings can be large or run the other way. Residues, ends and D or L forms follow the SMILES beside them.
Assay: qHTS assay to identify small molecule agonists of the vitamin D receptor (VDR) signaling pathway - cell viability counter screen (AID 743224); also: nearly all actives have a fitted effect of over 50% in size
Settings: VDR-bla HEK293T viability, CellTiter-Glo luminescence, 16 h; series mostly up to 62.6 µM; activity change, negative = cytotoxicity: at the top concentration
How it was run: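 CellTiter-Glo viability readout on VDR-bla cells, measured after 16 h of compound treatment at 37C in the same wells.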
In the case of `O=C(O)CCC(=O)O`, the outcome is reported as “inactive”.
In the case of `CCCC(O)C(CC)CO` (stereo not drawn), the outcome is reported as “inactive”.
For `CC(O)CO` (stereo not drawn), the outcome was “inactive”.
With `CC(O)CN(CCN(CC(C)O)CC(C)O)CC(C)O` (stereo not drawn) the outcome was “inactive”.
For `O=C(O)c1cccnc1`, the outcome was “inactive”.
With `O=C(O)C(=O)O` the outcome was “inactive”.
In the case of `CC(=O)Nc1nnc(S(N)(=O)=O)s1`, the outcome is reported as “inactive”.
With `OC(Cn1cncn1)(Cn1cncn1)c1ccc(F)cc1F` the outcome was “inactive”.
For `O=C(O)c1cccc([N+](=O)[O-])c1`, the outcome was “inactive”.
For `CC(O)C(=O)O` (stereo not drawn), the outcome was “inactive”.
In the case of `Nc1ccn([C@H]2CC[C@@H](CO)O2)c(=O)n1`, the outcome is reported as “inactive”.
For `CC1(C)[C@@H]2CC[C@@]1(C)C(=O)C2`, the outcome was “inactive”.
With `Cc1ccccc1C(OCCN(C)C)c1ccccc1` (stereo not drawn) the outcome was “inactive”.
With `Nc1ccc(S(=O)(=O)Nc2nccs2)cc1` the outcome was “inactive”.
With `COC(=O)[C@H](Cc1ccccc1)NC(=O)[C@@H](N)CC(=O)O` (H-Asp-Phe-OMe) the outcome was “inactive”.
In the case of `O=C1NC(=O)c2ccccc21`, the outcome is reported as “inactive”.
With `CCCCCCCCCCCCCCCC(=O)O` the outcome was “inactive”.
In the case of `Cc1ccc(C)c(OCCCC(C)(C)C(=O)O)c1`, the outcome is reported as “inactive”.
In the case of `CC(=O)OCC(COC(C)=O)OC(C)=O`, the outcome is reported as “inactive”.
With `C1N2CN3CN1CN(C2)C3` the outcome was “inactive”.
With `O=c1cc[nH]c(=S)[nH]1` the outcome was “inactive”.
In the case of `CCCNC(=O)NS(=O)(=O)c1ccc(Cl)cc1`, the outcome is reported as “inactive”.
With `Nc1ccc(O)c(C(=O)O)c1` the outcome was “inactive”.
In the case of `NC(N)=NC(=O)c1nc(Cl)c(N)nc1N`, the outcome is reported as “inactive”.
For `CC(C)[C@@H]1CC[C@@H](C)C[C@H]1O`, the outcome was “inactive”.
In the case of `Cc1ccc(S(=O)(=O)NC(=O)NN2CCCCCC2)cc1`, the outcome is reported as “inactive”.
With `O=C(c1ccccc1)c1ccccc1` the outcome was “inactive”.
In the case of `O=C1CN(/N=C/c2ccc([N+](=O)[O-])o2)C(=O)N1`, the “activity change, negative = cytotoxicity” value is reported as -0.796% (inactive).

Reference: PubChem BioAssay (Tox21)
% is scaled to controls: 0 for no effect and ±100 for the full control effect.
